# Measured values published in PubChem BioAssay (Tox21).
# Where “and” joins values, the source holds several entries; their conditions need not be identical. Equal values may be shown once. Records with an inconclusive call do not appear. Entries that show only a call come without a potency. A structure can be active in one record and inactive in another. Calls of active or inactive are those of the source. Unless noted, calls follow the shape of the dose curve; as a rule, active = well fitted curve in the direction sought with a large enough effect in the repeat runs; inconclusive = weak or mixed curves; inactive = no such curve, though single readings can be large; an effect the other way counts as inactive or inconclusive.
# How the values were obtained:
# [1] = qHTS assay to identify aromatase inhibitors - cell viability counter screen (AID 743084); conditions: MCF-7 aro ERE viability, CellTiter-Fluor, 24 h; series mostly up to 70.3 µM;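 also: cells stimulated with testosterone during compound exposure; nearly all actives have a fitted effect of over 55% in size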; also: potency is read from the fitted curve at half-maximal effect
# [2] = target: Aryl hydrocarbon receptor (Homo sapiens) (UniProt P35869); experiment: qHTS assay to identify small molecule that activate the aryl hydrocarbon receptor (AhR) signaling pathway (AID 743085); conditions: HepG2 AhR-luc (HG2L7.5c1), luciferase, 24 h; series mostly up to 70.3 µM; also: nearly all actives have a fitted effect of over 15% in size; also: potency is read from the fitted curve at half-maximal effect;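 as to activation: HG2L7.5c1 human HepG2 liver cells with stably integrated DRE-driven firefly reporter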
# Chain of Aryl hydrocarbon receptor (Homo sapiens) (P35869 whole entry, looked up): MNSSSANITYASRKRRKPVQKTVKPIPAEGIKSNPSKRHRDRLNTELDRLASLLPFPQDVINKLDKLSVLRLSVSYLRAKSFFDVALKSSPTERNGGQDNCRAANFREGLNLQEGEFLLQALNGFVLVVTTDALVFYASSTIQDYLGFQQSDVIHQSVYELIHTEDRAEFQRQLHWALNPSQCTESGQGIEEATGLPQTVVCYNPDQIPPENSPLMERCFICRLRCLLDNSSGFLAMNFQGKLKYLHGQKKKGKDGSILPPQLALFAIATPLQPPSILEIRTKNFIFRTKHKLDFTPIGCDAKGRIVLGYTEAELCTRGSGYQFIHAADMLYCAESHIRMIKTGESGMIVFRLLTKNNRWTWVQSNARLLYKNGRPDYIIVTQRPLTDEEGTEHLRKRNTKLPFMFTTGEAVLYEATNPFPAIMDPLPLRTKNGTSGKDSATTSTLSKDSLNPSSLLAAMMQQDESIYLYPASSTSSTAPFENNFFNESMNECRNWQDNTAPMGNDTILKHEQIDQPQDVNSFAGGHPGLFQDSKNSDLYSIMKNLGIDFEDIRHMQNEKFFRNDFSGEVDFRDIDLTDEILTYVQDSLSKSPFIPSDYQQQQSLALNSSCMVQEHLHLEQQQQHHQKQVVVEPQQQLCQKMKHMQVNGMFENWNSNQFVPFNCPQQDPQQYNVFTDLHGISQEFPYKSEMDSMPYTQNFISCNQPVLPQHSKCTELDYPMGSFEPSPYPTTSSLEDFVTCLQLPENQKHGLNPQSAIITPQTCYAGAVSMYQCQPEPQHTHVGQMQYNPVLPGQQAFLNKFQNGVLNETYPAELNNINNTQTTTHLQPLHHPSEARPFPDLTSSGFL
# Method in brief: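 A multiplexed format paired cell viability (CellTiter-Fluor fluorescence) with AhR-dependent luciferase output (ONE-Glo luminescence) in the same wells of HepG2 DRE-luc cells after 24 h compound exposure at 37C.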
# [3] = qHTS assay to identify small molecule that activate the aryl hydrocarbon receptor (AhR) signaling pathway - cell viability counter screen (AID 743086); conditions: HepG2-AhR-luc viability, CellTiter-Fluor, 24 h; series mostly up to 70.3 µM;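 also: HepG2 liver cells carrying the AhR DRE luciferase reporter; nearly all actives have a fitted effect of over 45% in size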
# Method in brief: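 Cytotoxicity counter screen: CellTiter-Fluor signal (30 min, 37 C) in 4000 HepG2 cells/well carrying the DRE-luciferase reporter, following 24 h compound exposure at 37 C.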
# [4] = target: Peroxisome proliferator-activated receptor gamma (Homo sapiens) (UniProt P37231); experiment: qHTS assay to identify small molecule agonists of the peroxisome proliferator-activated receptor gamma (PPARg) signaling pathway (AID 743094; active = well fitted activation curve with a large enough effect in the signal ratio in the repeat runs, not every such curve was filed as active; the % refers to the signal ratio); conditions: HEK293H PPARg-UAS-bla, beta-lactamase FRET ratio, 17 h; series mostly up to 57 µM
# Chain of Peroxisome proliferator-activated receptor gamma (Homo sapiens) (P37231 whole entry, looked up): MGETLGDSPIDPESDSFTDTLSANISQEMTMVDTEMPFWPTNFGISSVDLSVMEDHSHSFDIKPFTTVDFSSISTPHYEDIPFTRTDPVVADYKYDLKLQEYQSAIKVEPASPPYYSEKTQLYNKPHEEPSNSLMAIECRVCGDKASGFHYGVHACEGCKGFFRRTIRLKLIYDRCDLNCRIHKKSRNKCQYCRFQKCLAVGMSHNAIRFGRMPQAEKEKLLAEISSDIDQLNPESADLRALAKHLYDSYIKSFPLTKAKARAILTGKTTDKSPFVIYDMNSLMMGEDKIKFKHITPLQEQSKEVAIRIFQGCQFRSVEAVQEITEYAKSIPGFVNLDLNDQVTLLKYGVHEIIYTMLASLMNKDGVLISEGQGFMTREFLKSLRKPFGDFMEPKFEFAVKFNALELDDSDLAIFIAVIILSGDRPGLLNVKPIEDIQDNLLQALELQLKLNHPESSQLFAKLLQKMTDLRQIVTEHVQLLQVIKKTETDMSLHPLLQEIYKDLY
# Method in brief: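 Beta-lactamase FRET fluorescence was the read-out after a 1 h room-temperature substrate step, following 17 h compound treatment at 37C of HEK293H cells expressing a UAS-driven bla reporter responsive to PPARg.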
# [5] = target: Peroxisome proliferator-activated receptor gamma (Homo sapiens) (UniProt P37231); experiment: qHTS assay to identify small molecule antagonists of the peroxisome proliferator-activated receptor gamma (PPARg) signaling pathway (AID 743191; calls by dose curve; also: nearly all actives have a fitted effect of over 30% in size; also: potency is read from the fitted curve at half-maximal effect); conditions: HEK293H PPARg-UAS-bla, beta-lactamase ratio, antagonist, 17 h; series mostly up to 62.6 µM
# Method in brief: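 Beta-lactamase reporter under UAS control in HEK293H PPARg-bla cells; compound treatment 17 h at 37C. Read-out: fluorescence intensity after 1 h room-temperature incubation with LiveBLAzer B/G FRET substrate.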
# [6] = qHTS assay to identify small molecule antagonists of the peroxisome proliferator-activated receptor gamma (PPARg) signaling pathway - cell viability counter screen (AID 743194); conditions: PPARg-bla HEK293H viability, CellTiter-Glo luminescence, 17 h; series mostly up to 62.6 µM; also: nearly all actives have a fitted effect of over 55% in size
# Method in brief: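 Viability was measured as CellTiter-Glo luminescence in GeneBLAzer PPARg UAS-bla HEK293H cells. These cells had been exposed 17 h at 37 C to compounds together with rosiglitazone at 50 nM final, with the beta-lactamase readout taken in the same wells.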
# [7] = qHTS assay for small molecule agonists of the antioxidant response element (ARE) signaling pathway (AID 743202; active = well fitted activation curve with a large enough effect in the signal ratio in the repeat runs, not every such curve was filed as active; the % refers to the signal ratio; also: potency is read from the fitted curve at half-maximal effect); conditions: HepG2 ARE-bla reporter, beta-lactamase FRET, 16 h; series mostly up to 73.3 µM
# Method in brief: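 Quantitative high-throughput format in HepG2 cells bearing an integrated ARE-beta-lactamase reporter. Compound exposure lasted 16 h at 37 C, and fluorescence was read 2 h after adding LiveBLAzer B/G substrate at room temperature.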
# [8] = qHTS assay for small molecule agonists of the antioxidant response element (ARE) signaling pathway - cell viability counter screen (AID 743203; calls by dose curve; also: nearly all actives have a fitted effect of over 55% in size); conditions: ARE-bla HepG2 viability, CellTiter-Glo luminescence, 16 h; series mostly up to 73.3 µM
# Method in brief: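 HepG2 cells carrying ARE-driven beta-lactamase; 2,000 cells/well; 5 hrs plating; compound pinned from DMSO; 16 hrs 37C/5% CO2; CellTiter-Glo added; 30 min RT; luminescence.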
# [9] = qHTS assay for small molecule activators of the heat shock response signaling pathway - cell viability counter screen (AID 743209); conditions: HSE-bla HeLa viability, CellTiter-Glo luminescence, 5 h; series mostly up to 62.6 µM; also: nearly all actives have a fitted effect of over 50% in size
# Method in brief: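 Luminescence from CellTiter-Glo, added after the beta-lactamase FRET read, gave the viability signal. Cells were HSE-bla HeLa treated with DMSO-dissolved compounds for 5 h at 37 C following overnight plating.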
# [10] = qHTS assay for small molecule activators of the heat shock response signaling pathway (AID 743210; active = well fitted activation curve with a large enough effect in the signal ratio in the repeat runs, with a control signal flat, not every such curve was filed as active; the % refers to the signal ratio; also: potency is read from the fitted curve at half-maximal effect;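 as to activation: HeLa cells with beta-lactamase reporter driven by heat shock elements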); conditions: HeLa HSE-bla reporter, beta-lactamase ratio, 5 h; series mostly up to 62.6 µM
# Method in brief: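 HeLa HSE-bla cells, overnight plating; cpd in DMSO 5 h, 37 C; LiveBLAzer B/G FRET substrate 2.5 h RT; fluorescence intensity read.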
SMILES,Potency [1],Potency [2],outcome [3],outcome [4],Potency [5],outcome [6],Potency [7],Potency [8],Potency [9],Potency [10]
O=[N+]([O-])c1cc([As](=O)(O)O)ccc1O,inactive,inactive,inactive,inactive,inactive,inactive,inactive,inactive,inactive,inactive
C[C@H]1C(=O)O[C@@H]2CCN3CC=C(COC(=O)[C@](C)(O)[C@]1(C)O)[C@H]23,inactive,inactive,inactive,inactive,inactive,inactive,inactive,inactive,inactive,inactive
CNC(=O)O/N=C/C(C)(C)S(C)(=O)=O,inactive,inactive,inactive,inactive,inactive,inactive,inactive,inactive,inactive,inactive
CNCC(O)c1ccc(O)cc1 (stereo not given),inactive,inactive,inactive,inactive,inactive,inactive,,inactive,inactive,inactive
O=C(O)CCCc1ccc(N(CCCl)CCCl)cc1,inactive and 30.6 µM (active),inactive,inactive,inactive,inactive,inactive,inactive,inactive,inactive,inactive
O=C(O)c1cc(Oc2ccc(C(F)(F)F)cc2Cl)ccc1[N+](=O)[O-],inactive,inactive,inactive,inactive,inactive,inactive,inactive,inactive,inactive,inactive
Nc1cc(Cl)cc(Cl)c1,inactive,inactive,inactive,inactive,,inactive,inactive,inactive,inactive,inactive
Cc1ccc(N)cc1,inactive,24.5 µM (active) and inactive and 61.1 µM (active),inactive,inactive,inactive,inactive,inactive,inactive,inactive,inactive
CC(C)c1cccc(C(C)C)c1O,inactive,inactive,inactive,inactive,inactive,inactive,inactive,inactive,inactive,inactive
N#CN=C(N)N,inactive,inactive,inactive,inactive,inactive,inactive,inactive,inactive,inactive,inactive
C=CCN=C=S,inactive,inactive,inactive,inactive,inactive,inactive,inactive,inactive,inactive,inactive
O=C(O)COc1ccccc1,inactive,inactive,inactive,inactive,inactive,inactive,inactive,inactive,inactive,inactive
COC(=O)Nc1cccc(OC(=O)Nc2cccc(C)c2)c1,inactive,27.3 µM (active) and 2.73 µM (active),inactive,inactive,,inactive,48.6 µM (active) and inactive,inactive,inactive,
Cc1ccc(O)c(C)c1,inactive,inactive,inactive,inactive,inactive,inactive,,inactive,inactive,inactive
CCOC(=O)CC(SP(=O)(OC)OC)C(=O)OCC (stereo not given),inactive,inactive,inactive,inactive,inactive,inactive,,inactive,inactive,inactive
CCOP(=S)(OCC)Oc1ccc([N+](=O)[O-])cc1,inactive,31 µM (active) and 10.6 µM (active),inactive,inactive,inactive,inactive,inactive,inactive,inactive,inactive
CNC(=O)O/N=C(\SC)C(=O)N(C)C,inactive,inactive,inactive,inactive,inactive,inactive,inactive,inactive,inactive,inactive
COS(=O)(=O)OC,inactive,inactive,inactive,inactive,inactive,inactive,inactive,inactive,inactive,inactive
[N-]=[N+]=CC(=O)OC[C@H](N)C(=O)O,,,inactive,,,inactive,inactive,inactive,inactive,
O=C(O)C(Br)Br,inactive,,inactive,inactive,inactive,inactive,86.3 nM (active),inactive,inactive,inactive
Sc1ccccc1,inactive,inactive,inactive,,,inactive,inactive,inactive,inactive,44.3 µM (active) and inactive
Oc1ccc(Cl)cc1,inactive,inactive,inactive,,,inactive,inactive,inactive,inactive,inactive
Nc1nc(N)nc(NC2CC2)n1,inactive,inactive,inactive,,,inactive,,inactive,inactive,inactive and 43.6 µM (active)
COc1cc(-c2ccc(N)c(OC)c2)ccc1N,inactive,,inactive,inactive,inactive and 33.1 µM (active),inactive,,inactive,inactive,inactive
OCCCCO,inactive,inactive,inactive,,,inactive,inactive,inactive,inactive,inactive

SMILES,Potency [1],Potency [2],outcome [3],outcome [4],Potency [5],outcome [6],Potency [7],Potency [8],Potency [9],Potency [10]
CC(C)(C)C(=O)CCl,inactive,,inactive,inactive,inactive,inactive,inactive,inactive,inactive,inactive
Nc1ccc(N)cc1,inactive and 54.7 µM (active) and 43.3 µM (active),,inactive,inactive,inactive,inactive,8.67 µM (active) and 10.6 µM (active),inactive,inactive,
CSc1nnc(C(C)(C)C)c(=O)n1N,,,inactive,,,inactive,inactive,inactive,inactive,inactive
C/C=C/c1ccc2c(c1)OCO2,inactive,,inactive,inactive,,inactive,inactive,inactive,inactive,inactive
C=CC(=O)OCC(CC)CCCC (stereo not given),inactive,inactive,inactive,,,inactive,inactive,inactive,inactive,inactive
CCCCCCCCCCCCCCCCCC(=O)O,inactive,,inactive,,,inactive,inactive,inactive,inactive,
Cl/C=C/Cl,inactive,inactive,inactive,,,inactive,inactive,inactive,inactive,inactive
CN(C)CCC#N,inactive,,inactive,inactive,inactive,inactive,inactive,inactive,inactive,inactive
Nc1ccc([As](=O)(O)O)cc1,inactive,,inactive,inactive,inactive,inactive,inactive,inactive,inactive,inactive
Cc1cccc(N)c1,inactive,,inactive,inactive,inactive,inactive,inactive,inactive,inactive,inactive
CC12CC1(C)C(=O)N(c1cc(Cl)cc(Cl)c1)C2=O (stereo not given),inactive,27.2 µM (active) and inactive,inactive,inactive,,inactive,,inactive,inactive,inactive
O=C(O)C1C(C(=O)O)C2(Cl)C(Cl)=C(Cl)C1(Cl)C2(Cl)Cl (stereo not given),inactive,inactive,inactive,,,inactive,inactive,inactive,inactive,inactive
CNC(=O)Oc1cccc2ccccc12,inactive,5.31 µM (active) and 54 µM (active) and 27.3 µM (active),inactive,,,inactive,,inactive,inactive,inactive
C[C@]12CC[C@H](O)CC1=CC[C@@H]1[C@@H]2CC[C@]2(C)C(=O)CC[C@@H]12,inactive,inactive,inactive,inactive,,inactive,,inactive,inactive,inactive
CC(C)CCCCCCOC(=O)c1ccccc1C(=O)OCCCCCCC(C)C,inactive,inactive,inactive,,,inactive,inactive,inactive,inactive,inactive
Cc1cc(Cl)ccc1OC(C)C(=O)O (stereo not given),inactive,inactive,inactive,,inactive,inactive,inactive,inactive,inactive,inactive
CN1C(=O)CCS(=O)(=O)C1c1ccc(Cl)cc1 (stereo not given),inactive,inactive,inactive,,,inactive,inactive,inactive,inactive,inactive
NNc1ccccc1,inactive,,inactive,inactive,13.8 µM (active) and inactive,inactive,inactive,inactive,inactive,inactive
O=[N+]([O-])c1ccc(Cl)cc1,inactive,inactive,inactive,,,inactive,inactive,inactive,inactive,inactive
Cc1ccccc1N,inactive,inactive,inactive,,,inactive,inactive,inactive,inactive,inactive
CNC(=O)O/N=C/C(C)(C)S(C)=O (stereo not given),inactive,,inactive,inactive,inactive,inactive,inactive,inactive,inactive,inactive
Clc1cnc(Oc2ccc(Oc3ncc(Cl)cc3Cl)cc2)c(Cl)c1,inactive,inactive,inactive,inactive,,inactive,,inactive,inactive,inactive
CCOc1ccc(N)cc1,inactive,48.7 µM (active) and inactive,inactive,,,inactive,,inactive,inactive,inactive
Nc1cccc(Cl)c1,inactive,,inactive,inactive,inactive,inactive,inactive,inactive,inactive,
